Compounds with a hit are over-represented: about 1.3% of the library has one in this group of screens.
RTF Ca sens inh = cardiac RTF calcium sensitivity inhibitors, primary screen, biochemical, IANBD-TnC fluorescence, EC70 calcium | IANBD-labeled cardiac RTF, Ca2+ fluorescence | inhibition, % at 7.15 µM | 0.12% of 340,000 active | AID 493244, 2011;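 active means inhibition above the mean inhibition of all tested compounds plus 3 SD, cut at about 17% in these data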;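 further: assay run at fixed EC70 calcium of 1.6 mM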
CRFBP-R2 agonist = agonists of CRF-BP/CRF-R2 complex, primary screen, cell-based, HEK293, calcium dye fluorescence, uHTS. CRF-binding protein / CRF receptor 2 complex (human). activation, % at 13.2 µM. 0.46% of 350,000 active. calcium dye fluorescence (FLIPR); percent of saturating CRF peptide response;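 active means activation of at least 50%, plus an integration ratio under a set limit after plate pattern correction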
cardiac RTF act = cardiac RTF calcium sensitivity activators, primary screen, biochemical, IANBD-TnC fluorescence, EC20 calcium. Troponin I, cardiac muscle (Homo sapiens) + Troponin T, cardiac muscle (Homo sapiens) + …. IANBD-labeled TnC RTF fluorescence at EC20 calcium; 0% EC20 calcium, 100% full calcium. activation, % at 7.2 µM. 0.24% of 340,000 active. AID 493008, 2010;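 active means activation above the mean over all tested compounds plus 3 SD, cut at about 30% in these data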;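 further: rise in fluorescence read as greater calcium sensitivity of cardiac thin filaments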
CRFBP-R2 block = antagonists of CRF-BP/CRF-R2 complex, primary screen, cell-based, HEK293, calcium dye fluorescence, uHTS; 0.59% of 350,000 active; CRF-induced calcium fluorescence; AID 588475, 2011; inhibition, % at 11.8 µM;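 active means inhibition of the ligand-induced calcium signal above about 50% at the single tested concentration, limit read from the data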
Large screens that a line does not name were inactive.

Cc1ccc(/C=C2\Oc3c(ccc(O)c3CN3CCN(C)CC3)C2=O)cc1	none
O=C(/C=C/c1cccs1)NC(=S)NNC(=O)c1ccccc1O	CRFBP-R2 agonist 63
O=C(NCc1cc(C(F)(F)F)ccc1Cl)c1cccc2c1C(=O)c1ccc(N3CCC(Cc4ccccc4)CC3)cc1S2(=O)=O	CRFBP-R2 agonist 73
Cc1cc(Cl)ccc1OCC(=O)OCC(=O)N1CCC(C(N)=O)CC1	none
COc1ccc(N2CCN(C(CNC(=O)C3CCCCC3)c3ccco3)CC2)cc1 (stereo not given)	none
CCN(CC)S(=O)(=O)c1cc(NC(=O)c2ccc(-n3cncn3)c([N+](=O)[O-])c2)ccc1C	none
CN(C)c1ccc(CNC(=O)c2cc(S(=O)(=O)N3CCOCC3)cn2C)cc1	none
COc1ccc(-c2csc(NC(=O)CSc3nc(SC)ns3)n2)cc1	CRFBP-R2 block 85.3
Cc1cc(=O)[nH]c(Nc2cccc(Cl)c2C)n1	none
C[C@H](NC(N)=O)C(=O)Nc1ccc2c(c1)OCO2	none
CCn1c(COc2ccccc2C)nc2ccccc21	CRFBP-R2 agonist 73
CCN1CCN(Cc2c(O)ccc3c2O/C(=C\c2ccccc2)C3=O)CC1	none
COc1ccc(NC(=O)c2ccc(C)cc2)c(OC)c1	none
CCCOc1ccc(N)cc1N	cardiac RTF act 32.5
Cc1nc(/C=C/c2ccccc2)[nH]c(=O)c1-c1ccccc1	none
O=C(O)CC(C(=O)O)N1C(=O)/C(=C/c2ccc(-c3nc4ccccc4s3)o2)SC1=S (stereo not given)	CRFBP-R2 block 53
O=C(Nc1ccc([N+](=O)[O-])cc1)c1ccccc1F	none
Cc1cccc(-n2c(=O)c3ccccc3n3c(=S)[nH]nc23)c1C	none
COc1ccc(C(=O)NNC(=S)NC(=O)/C=C/c2cccs2)cc1	none
O=C(CSc1nccn1Cc1ccc(F)cc1)NC1CCCCC1	none (no result: RTF Ca sens inh, cardiac RTF act)
COc1cccc(NC(=O)CCC2CCN(C(=O)c3cncs3)CC2)c1	none
CCOC(=O)N(C)C[C@@H]1OCc2ccccc2-c2c(n(C)c3ccccc23)C(=O)N([C@H](C)CO)C[C@H]1C	none (no result: RTF Ca sens inh, cardiac RTF act)
Cc1cccc(NC(=O)CNC(=O)CSc2nc(N)cc(N)n2)c1C	none
CC(=O)c1ccc(NC(=O)CN2CCN(S(=O)(=O)c3ccc4ccccc4c3)CC2)cc1	none
COC(=O)C1=C(NC(=O)c2cccc(OC)c2)CCS1	CRFBP-R2 block 67
Oc1[nH]c2ccccc2c1N=Nc1ccccc1F	CRFBP-R2 agonist 145.0, cardiac RTF act 282.1
CCOc1ccc(CCNC(=O)c2ccc(S(=O)(=O)N3CCCC3)cc2)cc1OCC	none
CCC(CC)=NNc1cccc([N+](=O)[O-])c1	none
CC(C)Sc1snnc1-c1ccccc1	CRFBP-R2 block 53.6
CC1(C)c2[nH]c3ccccc3c2C[C@H]2C(=O)N(Cc3ccccc3)C(=O)N21	CRFBP-R2 block 60.3
Cc1ccc(/C=C2/NC(=O)N(Cc3ccccc3F)C2=O)s1	cardiac RTF act 34.5
COc1ccc2nc3ccccc3nc2c1NC(=O)c1ccc(Cl)cc1Cl	CRFBP-R2 agonist 178.2, cardiac RTF act 360.7
COc1cc(C[C@@H](C)[C@@H](C)Cc2ccc(O)c(OC)c2)ccc1O	none
CC(=O)c1cccc(NC(=O)c2cc(S(=O)(=O)N3CCCCC3)ccc2N2CCOCC2)c1	none (no result: RTF Ca sens inh, cardiac RTF act)
COc1ccc(C(=O)NNC(=S)NC(=O)C(C)(C)C)cc1	CRFBP-R2 agonist 127
CCOC(=O)/C(=C/C=C1\Sc2cc(C)c(C)cc2N1CC)C(C)=O	CRFBP-R2 agonist 156, cardiac RTF act 160
O=C1/C(=C/C=C/c2ccccc2)Oc2c1ccc(O)c2CN1CCN(CCO)CC1	cardiac RTF act 42.8
COc1ccc(-c2csc(NC(=O)CSc3nc(C)cs3)n2)cc1	none
CC(C)c1ccc(-n2cccc2/C=C2/C(=N)N3C=CSC3=NC2=O)cc1	none
CCCCN1CC(COCc2ccccc2)Oc2cccc(OCCN3C(=O)[C@@H]4[C@H](C3=O)C3C=C[C@H]4C3)c2S1(=O)=O (stereo not given in full)	CRFBP-R2 agonist 172
O=C(CNS(=O)(=O)c1ccc([N+](=O)[O-])cc1)N/N=C\c1ccc(O)cc1	CRFBP-R2 agonist 64.9
CCCNC(=O)Cn1c(=O)/c(=C/c2ccc(-c3ccc([N+](=O)[O-])cc3)o2)s/c1=C\C(=O)C(C)(C)C	CRFBP-R2 agonist 164.6, cardiac RTF act 52.3
O=C(NCc1ccc(F)cc1)c1cccc2c1C(=O)c1ccc(N3CCC(Cc4ccccc4)CC3)cc1S2(=O)=O	CRFBP-R2 agonist 126, cardiac RTF act 232
CCOC(=O)c1cc(NC(=O)Nc2cc(C)ccn2)c(C)nc1C	CRFBP-R2 block 113
NC1=NC[C@H](Cc2ccc(O)cc2)N1CCc1cc(C(F)(F)F)cc(C(F)(F)F)c1	none
COC(=O)C[C@@H]1C[C@@H]2c3cc(NS(=O)(=O)c4ccccc4)ccc3O[C@@H]2[C@@H](CO)O1	none (no result: RTF Ca sens inh, cardiac RTF act)
COC(=O)Cc1ccc(NC(=S)NCCC(C)C)cc1	CRFBP-R2 block 88
CCN1CCN(Cc2c(O)ccc3c2O/C(=C\C=C\c2ccccc2)C3=O)CC1	cardiac RTF act 139.7
O=C(OCC(=O)N1N=C(c2ccc(Cl)cc2)CC1c1ccco1)c1cccnc1 (stereo not given)	none
COC(=O)C1=C(C)NC(=O)NC1c1ccc(N2CCC(c3ccccc3)=N2)cc1 (stereo not given)	none
O=C(C1=NN(c2ccccc2)C2C(=O)N(c3ccccc3)C(=O)C12)c1ccccc1 (stereo not given)	CRFBP-R2 agonist 67.9, cardiac RTF act 33.1
CC(C)CNC(=O)c1ccccc1Oc1ccccc1	none
Cc1cc(N2CCCC2)ccc1/C=C1\NC(=S)N(C)C1=O	CRFBP-R2 agonist 169.5, cardiac RTF act 52.9
Cc1ccc([N+](=O)[O-])cc1N=Nc1c(-c2ccc([N+](=O)[O-])cc2)[nH]n(C(N)=S)c1=O	CRFBP-R2 agonist 51.4, CRFBP-R2 block 111.6
COc1ccc(N2CCN(C(=O)c3cc(=O)c4cc(C)ccc4o3)CC2)cc1	none
N#CC(C#N)=C(Nc1ccc(F)cc1)SCc1cccc(Br)c1	CRFBP-R2 block 69
CCOCC(=O)Nc1ccc2c(c1)OCCO2	none
O=C(C1=NN(c2ccccc2)C2C(=O)N(c3ccccc3Cl)C(=O)C12)c1ccccc1 (stereo not given)	CRFBP-R2 agonist 134.7
CN1CCN(NC(=O)Nc2cccc(Cl)c2Cl)CC1	none (no result: RTF Ca sens inh, cardiac RTF act)
CC(C)=C(C#N)c1nc2ccccc2s1	none
Cc1ccc([N+](=O)[O-])cc1N=Nc1c(C)[nH]n(C(N)=S)c1=O	none
CN(C)c1ccc(C=C2SC(=S)NC2=O)cc1	CRFBP-R2 agonist 132
